Source: PubChem BioAssay (National Center for Advancing Translational Sciences (NCATS))
Mito fusion act = inhibitors of mitochondrial division or activators of mitochondrial fusion. S. cerevisiae fusion-defective mutant growth rescue, CellTiterGlo 48 h. Potency, µM (doses to about 46.1 µM), hits mostly activators. hit rate 0.23% among 320,000; note: nearly all actives have a fitted effect of over 45% in size
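Read-out: ATP-based luminescence (CellTiterGlo, 10 min ambient) reporting growth of fusion-defective ts yeast after 48 hours at 37C on glycerol/ethanol YPEG medium in the presence of compound.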
TDP43 rescue = TDP-43 toxicity inhibition in yeast; TDP-43 expressing yeast growth rescue, BacTiter-Glo, 24 h; Potency, µM (highest dose often 46.1 µM), usual class: activators; hit rate 1.8% among 410,000; note: nearly all actives have a fitted effect of over 50% in size
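Yeast cells expressing TDP-43 under galactose induction are exposed to compounds for 24 hr at 30 deg C. BacTiter-Glo luminescence measures growth, so protective compounds score as activators.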
aSyn yeast inh = rescues yeast growth from alpha-synuclein toxicity | Yeast expressing alpha-synuclein, growth rescue, BacTiter-Glo, 24 h | Potency, µM (highest dose often 46.1 µM), actives largely listed as activators | hit rate 0.14% among 370,000; note: nearly all actives have a fitted effect of over 65% in size
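Readout is rescue of growth in alpha-synuclein-expressing yeast, so inhibitors of toxicity appear as activators. Growth after 24 hr at 30 deg C in galactose medium is quantified by luminescence.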
Abeta rescue = A-beta toxicity reversal in yeast; Potency, µM (highest dose often 46.1 µM), actives largely listed as activators; hit rate 0.063% among 410,000; yeast expressing A-beta42, growth rescue, OD600, 48 h; response scale: 0% DMSO, 100% iron-clioquinol control; AID 1347071; note: nearly all actives have a fitted effect of over 55% in size
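Growth rescue measured by 600 nm absorbance after 48 h yeast culture at 30 C with compound. Values normalized between DMSO and an equimolar ferric chloride plus clioquinol control.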
FUS yeast rescue = FUS proteinopathy suppression in yeast. S. cerevisiae FUS-expressing, growth rescue, OD600, 24 h. Potency, µM (titrated, usually from 76.6 µM), usual class: activators. AID 1347120. hit rate 0.24% among 390,000; note: nearly all actives have a fitted effect of over 55% in size
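FUS-expressing yeast, raffinose-pregrown, induced in 2% galactose minimal medium at OD 0.005; compounds in a dilution series, 24hr at 30C. Growth restoration read as absorbance at 600 nm. CP55940 positive control, DMSO negative.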
Of the large screens only hits and unclear results are named; the others gave an inactive call; ! = not active in a repeat. Rows were chosen to be rich in hits. Some 2.2% of all compounds tested hit in one or more screens of this group. Calls come from the whole dose curve; as a rule, active = well fitted curve in the direction sought with a large enough effect; inconclusive = small, poorly fitted or top-dose-only effect, or another doubt; inactive = no such curve, though single readings can be large; an effect the other way counts as inactive or inconclusive.

CC(C)=CCOc1c2occc2cc2ccc(=O)oc12	Mito fusion act 16µM!, TDP43 rescue inconclusive
C=CCCC[C@@H]1OC(=O)CNC(=O)C([C@@H](C)CC)NC(=O)[C@@H]2CCCN2C(=O)C([C@@H](C)CC)OC(=O)[C@H](Cc2ccccc2)N(C)C(=O)[C@H](C(C)C)NC(=O)C1(C)C (stereo not given in full)	FUS yeast rescue 4µM (no result: Mito fusion act)
CC1=CC(=O)OC2CC3OC4C[C@@H](C)C5OC6CC7O[C@]8(C)C/C=C\C9OC%10CC%11OC(CC(C)CO)CC(O)[C@]%11(C)OC%10CC9OC8C[C@]7(C)O[C@]6(C)CCC5OC4C[C@]3(C)OC12 (stereo not given in full)	FUS yeast rescue inconclusive
COC(=O)c1ccc(N2C(=O)CC(N3CCC(n4c(=O)[nH]c5ccccc54)CC3)C2=O)cc1 (stereo not given)	none
CCOC(=O)c1c(C)n(Cc2ccccc2)c2ccc(OCC(O)CN3C(=O)CNC3=O)cc12 (stereo not given)	none
Cc1ccccc1C(=O)Nc1ccc2nc(SCC(=O)N(C)c3ccccc3)sc2c1	TDP43 rescue 35µM, FUS yeast rescue inconclusive (no result: Mito fusion act, aSyn yeast inh)
O=S(=O)(NC1CCCCCCC1)OCC(Cl)(Cl)Cl	TDP43 rescue 35µM
O=c1[nH]c2ccccc2n1C1CCN(C(c2cc3ccccc3o2)c2nnnn2Cc2ccccc2)CC1 (stereo not given)	FUS yeast rescue 8.9µM (no result: Mito fusion act)
CC(C)(C)c1ccc(OCCON2C(=O)CCC2=O)c(Cl)c1	TDP43 rescue 13µM
CCCn1c(C)c(C(=O)c2ccc3ccccc3c2)c2ccccc21	Mito fusion act 13µM (no result: TDP43 rescue, Abeta rescue, FUS yeast rescue)
C#CCOc1ccc2c(c1)c(C(C)=O)c(C)n2Cc1ccccc1	TDP43 rescue 20µM
COc1ccccc1N=Nc1ccc(N)c(C)c1	TDP43 rescue inconclusive
CC(C)c1ccc(NC(=O)Cn2c(=O)oc3ccccc32)cc1	none
S=C(NCCc1ccccc1)N1Cc2ccccc2-n2nncc2C1	TDP43 rescue 22µM (no result: Mito fusion act)
COc1ccc(S(=O)(=O)N(C)C[C@H]2OCCCC[C@H](C)Oc3ccc(N(C)C)cc3C(=O)N([C@H](C)CO)C[C@@H]2C)cc1	aSyn yeast inh inconclusive (no result: Mito fusion act)
CSCCC(c1nnnn1-c1ccc2c(c1)OCCO2)N1CCC(n2c(=O)[nH]c3ccccc32)CC1 (stereo not given)	FUS yeast rescue 25µM (no result: Mito fusion act)
CC(=O)c1ccc(NC(=O)c2cc(CC(C)C)on2)cc1	TDP43 rescue inconclusive
NC(N)=NOCCC(N)C(=O)O (stereo not given)	none (no result: TDP43 rescue, Abeta rescue, FUS yeast rescue)
CCCCSc1nc2c(cnn2-c2ccccc2)c(=O)n1N	TDP43 rescue 16µM
CC1=Nc2cc(C(=O)N3CCC4(CC3)OCCO4)ccc2Sc2ccc(Cl)cc21	Mito fusion act 16µM
NN=C1C(Cl)=C(Cl)C(Cl)=C1Cl	TDP43 rescue 18µM (no result: Mito fusion act)
O=C1C(=O)C(Cl)=C(Cl)C(Cl)=C1Cl	aSyn yeast inh inconclusive (no result: Mito fusion act)
COC(=O)c1ccc(N2C(=O)CC(N3CCC(O)(c4ccc(Br)cc4)CC3)C2=O)cc1 (stereo not given)	TDP43 rescue 6.3µM
C/C=C/c1ccc2c(c1)OCO2	none
CCCNc1nc(-c2cc(C(=O)Nc3ccccc3)on2)cc(C(C)C)n1	TDP43 rescue 18µM, aSyn yeast inh 13µM (no result: Mito fusion act)
COC(=O)c1ccc(COC(=O)c2nn(C)c(=O)c3ccccc23)cc1	aSyn yeast inh inconclusive
S=C(NCCc1ccccc1)N1Cc2cc(N3CCCCC3)ccc2-n2nncc2C1	TDP43 rescue 35µM, FUS yeast rescue inconclusive (no result: Mito fusion act)
C=C(COC(=O)CCC(=O)O)CC1CC(O)[C@]2(C)OC3CC4OC5C[C@]6(C)O[C@]7(C)CCC8OC9C[C@]%10(C)OC%11C(C)=CC(=O)OC%11CC%10OC9C[C@@H](C)C8OC7CC6O[C@]5(C)C/C=C\C4OC3CC2O1 (stereo not given in full)	Mito fusion act 16µM, FUS yeast rescue 7.1µM
c1cc2c(cc1[C@H]1OCC3C1CO[C@@H]3c1ccc3c(c1)OCO3)OCO2 (stereo not given in full)	TDP43 rescue 11µM, FUS yeast rescue inconclusive (no result: Mito fusion act)
CCC(C)C1NC(=O)C2CCCN2C(=O)C(CC(C)C)OC(=O)CCNC(=O)C(C)N(C)C(=O)C(C(C)C)N(C)C1=O (stereo not given)	none (no result: Mito fusion act, FUS yeast rescue)
O=c1[nH]c2ccccc2n1C1CCN(C(c2cccc3ccccc23)c2nnnn2Cc2ccccc2)CC1 (stereo not given)	FUS yeast rescue inconclusive (no result: Mito fusion act)
Fc1ccc([C@@H]2CCNC[C@H]2COc2ccc3c(c2)OCO3)cc1	none
CC(C)CC(=O)Nc1ccc(C(=O)Cn2c(=O)oc3ccccc32)cc1	Mito fusion act inconclusive
CC(C)(C)c1ccc(C(=O)Nc2ccc3nc(SCC(=O)N4CCCC4)sc3c2)cc1	TDP43 rescue inconclusive, FUS yeast rescue inconclusive (no result: Mito fusion act, aSyn yeast inh)
CCOc1ccc(C(=O)Nc2cc(NC(=O)c3ccco3)ccc2OC)cc1Br	TDP43 rescue inconclusive (no result: Mito fusion act, aSyn yeast inh)
S=C(NCCc1ccccc1)N1Cc2cc(-c3ccccc3)ccc2-n2nncc2C1	TDP43 rescue inconclusive, FUS yeast rescue inconclusive (no result: Mito fusion act)
CCCCCCCCCCCCCC(=O)O[C@@H]1[C@@H](C)[C@@]2(O)[C@@H](C=C(CO)C[C@@]3(O)C(=O)C(C)=C[C@@H]23)C2C(C)(C)[C@@]21OC(C)=O (stereo not given in full)	Mito fusion act 16µM (no result: TDP43 rescue, Abeta rescue, FUS yeast rescue)
Nc1cnn(-c2ccccc2)c(=O)c1Cl	none
C/C(=N\NC(N)=S)C12CC3CC(CC(C3)C1)C2	TDP43 rescue 14µM, Abeta rescue inconclusive
CCOc1ccc(CN2C(=O)c3ccccc3Sc3ccc(C(=O)N4CCC5(CC4)OCCO5)cc32)cc1	TDP43 rescue 13µM, FUS yeast rescue inconclusive (no result: Mito fusion act, aSyn yeast inh)
COC1=C(C)C(=O)c2c(c(COC(N)=O)c3n2C[C@@H]2[C@@H]3N2C)C1=O (stereo not given in full)	none (no result: Mito fusion act, TDP43 rescue, Abeta rescue, FUS yeast rescue)
COc1cccc(N2CCN(c3c4c(nc5nncn35)CCC4)CC2)c1	TDP43 rescue inconclusive (no result: Mito fusion act, aSyn yeast inh)
COc1ccccc1C1Nc2ccccc2-n2c(-c3ccccc3)c3c(=O)n(C)c(=O)n(C)c3c21 (stereo not given)	TDP43 rescue inconclusive (no result: Mito fusion act, aSyn yeast inh)
CC(=O)c1c(O)cc2c3c1OC(C)(C)C1CCC(C)(CC31)O2 (stereo not given)	TDP43 rescue inconclusive (no result: Mito fusion act)
CCOc1ccc(S(=O)(=O)NCCc2sc3nc(-c4ccc(C)cc4)nn3c2C)cc1	TDP43 rescue inconclusive (no result: Mito fusion act, aSyn yeast inh)
c1ccc(C2c3ccccc3-n3nncc3CN2CC2CCCCC2)cc1 (stereo not given)	TDP43 rescue 16µM (no result: Mito fusion act)
O=C(CCC1N=C2c3ccccc3N=C(SCc3cccc(Cl)c3)N2C1=O)N1CCN(c2ccccc2)CC1 (stereo not given)	TDP43 rescue inconclusive, FUS yeast rescue inconclusive (no result: Mito fusion act, aSyn yeast inh)
CC(C)C(=O)Nc1ccc([N+](=O)[O-])c(C(F)(F)F)c1	Mito fusion act 15µM!
